Test: qHTS profiling for inhibitors of Plasmodium falciparum (HB3) proliferation (AID 743324);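 further: 100% = DMSO vehicle wells and 0% = artemisinin-treated control wells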
Conditions: Plasmodium falciparum HB3 blood-stage proliferation; at 28.7 µM (top of the series) unless noted
Excerpt: Plasmodium falciparum is a virulent malarial parasite that kills 1-2 million people worldwide each year. Transmitted by mosquitoes, the sporozoite form of the parasite enters the blood stream to infect hepatocytes, where they become merozoites that infect red blood cells (erythrocytes). Within erythrocytes, merozoites begin a […] cycle of growth and division, after which the parasite is released to infect new red blood cells. Gametocytes, which form within erythrocytes as well, circulate in the bloodstream and are ingested by the mosquito, thereby completing the life cycle. To profile malarial isolates for differential chemical responses and to identify inhibitors of malarial growth, an assay that measures P. falciparum growth and replication within erythrocytes was employed. This assay uses a DNA binding fluorescent dye (SYBR Green) to detect parasite DNA following cell lysis. Because mature erythrocytes lack DNA, only Plasmodium-derived DNA is detected.
For screening 3 ul culture medium was dispensed into 1536 well black clear bottom plates (Aurora Biotechnologies) using a Multidrop Combi (Thermo Fisher Scientific Inc.), 23 nL compounds in DMSO were added by a pin tool (Kalypsys), and 5 ul of erythrocytes infected with P. falciparum (0.3% parasitemia, 2.5% hematocrit final concentration) were added. The plates were incubated at 37 C in a humidified incubator in 5% CO2 for 72 h, and 2 ul lysis buffer (20 mM Tris HCl, 10 mM EDTA, 0.16% saponin, […]% triton X, 10X SYBR Green I supplied as 10,000X […] by Invitrogen) was added to each well. The plates were mixed for 25 sec with gentle shaking and incubated overnight at room temperature in the dark. The following morning, fluorescence intensity at 485(14) nm excitation and 535(25) nm emission wavelengths was measured on an EnVision (Perkin Elmer) plate reader. Plate reads were normalized relative to the control inhibitor (0.29 uM artemisinin) and vehicle (DMSO) wells present on each plate and then corrected by an algorithm using vehicle-only control plates at the beginning and end of the compound plate stack.
Molecule `OCCC#Cc1nc(-c2ccc(F)cc2)c(-c2ccncc2)n1CCCc1ccccc1` has a remaining proliferation (% of control), lower = more inhibition of 7.5%.
Molecule `CC(C)(C)OC(=O)CN(Cc1ccc(Cl)cc1)Cc1ccc([N+](=O)[O-])s1` has a remaining proliferation (% of control), lower = more inhibition of -1.32%.
With `Cc1cnc(Nc2ccc(OCCN3CCCC3)cc2)nc1Nc1cccc(S(=O)(=O)NC(C)(C)C)c1` the remaining proliferation (% of control), lower = more inhibition was 1.48%.
Work on `CCc1ccc(CCOc2ccc(CC3SC(=O)NC3=O)cc2)nc1` (stereo not given) yielded a remaining proliferation (% of control), lower = more inhibition of 66.4%.
With `Cn1cnc2c(F)c(Nc3ccc(Br)cc3Cl)c(C(=O)NOCCO)cc21` the remaining proliferation (% of control), lower = more inhibition was 94.6%.
Molecule `Nc1cccc(S(=O)(=O)N2CCCN(S(=O)(=O)c3ccc4c(c3)OCCO4)CC2)c1` has a remaining proliferation (% of control), lower = more inhibition of 70.3%.
Molecule `COc1ccc(C2=N[C@H](c3ccc(Cl)cc3)[C@H](c3ccc(Cl)cc3)N2C(=O)N2CCNC(=O)C2)c(OC(C)C)c1` has a remaining proliferation (% of control), lower = more inhibition of 23.2%.
For `COc1ccc(-c2ccc3c(N4CCOCC4)nc(N4C[C@@H](C)O[C@@H](C)C4)nc3n2)cc1CO`, the remaining proliferation (% of control), lower = more inhibition was 18.1%.
Work on `Cc1cc([C@@H](C)Nc2ccccc2C(=O)O)c2nc(N3CCOCC3)cc(=O)n2c1` yielded a remaining proliferation (% of control), lower = more inhibition of 31.4%.
In the case of `COc1ccc(-c2c(-c3ccc(O)cc3O)n[nH]c2C)cc1`, the remaining proliferation (% of control), lower = more inhibition is reported as 0.491%.
Work on `C[C@@H]1CN(Cc2ccc(F)cc2)[C@@H](C)CN1C(=O)c1cc2c(C(=O)C(=O)N(C)C)cn(C)c2cc1Cl` yielded a remaining proliferation (% of control), lower = more inhibition of 52.3%.
In the case of `C/C(=C\C(=O)Nc1ccccc1C(=O)O)c1ccc2ccccc2c1`, the remaining proliferation (% of control), lower = more inhibition is reported as 114%.
Work on `CCn1c(-c2nonc2N)nc2cnc(Oc3cccc(NC(=O)c4ccc(OCCN5CCOCC5)cc4)c3)cc21` yielded a remaining proliferation (% of control), lower = more inhibition of 14.7%.
In the case of `CCC(C)(C)C(=O)O[C@H]1C[C@@H](C)C=C2C=C[C@H](C)[C@H](CC[C@@H]3C[C@@H](O)CC(=O)O3)[C@H]21`, the remaining proliferation (% of control), lower = more inhibition is reported as 86.8% [at 9.63 µM].
`COc1c(Cl)cc2c([nH]c3cnccc32)c1NC(=O)c1cccnc1C` gave a remaining proliferation (% of control), lower = more inhibition of 86.1%.
In the case of `CC(C)(N)C(=O)N[C@H](COCc1ccccc1)C(=O)N1CCC2(CC1)CN(S(C)(=O)=O)c1ccccc12`, the remaining proliferation (% of control), lower = more inhibition is reported as 1.31%.
With `COCC(=O)NCC=Cc1ccc2ncnc(Nc3ccc(Oc4ccc(C)nc4)c(C)c3)c2c1` the remaining proliferation (% of control), lower = more inhibition was 7.14%.
In the case of `CCOC(=O)N[C@@H]1CC[C@@H]2[C@@H](C1)C[C@H]1C(=O)O[C@H](C)[C@H]1[C@@H]2C=Cc1ccc(-c2cccc(F)c2)cn1`, the remaining proliferation (% of control), lower = more inhibition is reported as 0.902%.
In the case of `O=C(C=Cc1ccc(/C=C/C(=O)Nc2ccc(C3=NCCN3)cc2)cc1)Nc1ccc(C2=NCCN2)cc1`, the remaining proliferation (% of control), lower = more inhibition is reported as 10.9%.
`Cc1n[nH]c(C)c1Cc1sc2c(c1C(=O)N1C[C@H](O)CO1)c(=O)n(C)c(=O)n2CC(C)C` showed a remaining proliferation (% of control), lower = more inhibition of 81.9%.
For `c1ccc(-c2nn3c(c2-c2ccnc4cc(OCCN5CCOCC5)ccc24)CCC3)nc1`, the remaining proliferation (% of control), lower = more inhibition was 50.9%.
`CNCc1ccc(-c2[nH]c3cc(F)cc4c3c2CCNC4=O)cc1` showed a remaining proliferation (% of control), lower = more inhibition of 54%.
`O=C1CCCC2=C1C(c1[nH]ncc1Cl)N=C(Nc1nc3ccccc3o1)N2` (stereo not given) gave a remaining proliferation (% of control), lower = more inhibition of 114%.
`CCOc1cc(N2CCC(O)CC2)ccc1Nc1ncc2c(n1)N(C)c1ccccc1C(=O)N2C` showed a remaining proliferation (% of control), lower = more inhibition of -0.346%.
Work on `CCCc1nn(C)c2c(=O)[nH]c(-c3cc(S(=O)(=O)N4CCN(C)CC4)ccc3OCC)nc12` yielded a remaining proliferation (% of control), lower = more inhibition of 61.6%.
`Clc1ccc(Nc2nnc(Cc3ccncc3)c3ccccc23)cc1` gave a remaining proliferation (% of control), lower = more inhibition of 0.459%.
Work on `Fc1ccc(Cl)cc1-c1nc(Nc2ccncc2)c2nccnc2n1` yielded a remaining proliferation (% of control), lower = more inhibition of 13.2%.
Molecule `COc1ccc(CC2=NN3C([C@@H](CCc4ccccc4)[C@@H](C)O)=NC(C)C3C(=O)N2)cc1OC` (stereo not given in full) has a remaining proliferation (% of control), lower = more inhibition of 17.1%.
In the case of `Cc1cc2c(F)c(Oc3ncnn4cc(OC[C@@H](C)O)c(C)c34)ccc2[nH]1`, the remaining proliferation (% of control), lower = more inhibition is reported as 75.1%.
In the case of `O=c1ncn2nc(Sc3ccc(F)cc3F)ccc2c1-c1c(Cl)cccc1Cl`, the remaining proliferation (% of control), lower = more inhibition is reported as 23.8%.
`Cc1c(CN2CCN(C(=O)C(C)C)CC2)sc2c(N3CCOCC3)nc(-c3cnc(N)nc3)nc12` gave a remaining proliferation (% of control), lower = more inhibition of 8.2%.
In the case of `CCn1c(-c2nonc2N)nc2c(C#CC(C)(C)O)ncc(OC[C@H]3CCCNC3)c21`, the remaining proliferation (% of control), lower = more inhibition is reported as 2.14%.
`Cc1ccnc(NS(=O)(=O)c2ccc(NC(=O)Nc3ccc(S(=O)(=O)Nc4nccc(C)n4)cc3)cc2)n1` gave a remaining proliferation (% of control), lower = more inhibition of 3.95%.
Molecule `CS(=O)(=O)c1cccc(CNc2nc(Nc3ccc4c(c3)CCC(=O)N4)ncc2C(F)(F)F)c1` has a remaining proliferation (% of control), lower = more inhibition of 101%.
In the case of `CC(C)(Sc1ccc(CCN(CCCCC2CCCCC2)C(=O)NC2CCCCC2)cc1)C(=O)O`, the remaining proliferation (% of control), lower = more inhibition is reported as 92.7%.
Work on `CN(C)c1ccc(Nc2nc(N)n(C(=O)c3c(F)cccc3F)n2)cc1` yielded a remaining proliferation (% of control), lower = more inhibition of 7.62%.
Work on `COc1ccc(COc2cc3oc(=O)c4cc(C(C)O)ccc4c3cc2OC)cc1` (stereo not given) yielded a remaining proliferation (% of control), lower = more inhibition of 74.7%.
Molecule `CC(c1cc2ccccc2s1)N(O)C(N)=O` (stereo not given) has a remaining proliferation (% of control), lower = more inhibition of 109% [at 57.5 µM].
Work on `COc1cc(Oc2ccnc3cc(OC)c(OC)cc23)ccc1NC(=O)NC(C)c1nccs1` (stereo not given) yielded a remaining proliferation (% of control), lower = more inhibition of 16.5%.
`CCOC(=O)C1=C[C@@]2(CC)CCCN3CCc4c(n1c1ccccc41)[C@H]32` gave a remaining proliferation (% of control), lower = more inhibition of 25.8% [at 18.4 µM].

From PubChem BioAssay (NCATS)
